About 7,900 targets were measured; listed, in parts, are those with a hit and a random draw of the rest. About 0.6% of all pairs of compound and target were hits.
Tests used:
Assay in all cases: log2 fold change, soluble protein after heating vs DMSO (PISA); higher = thermal stabilisation; K562 cells, 10 uM, 30 min; active = over 0.2 and 3.5 SD of the protein, either way, in both replicates (recomputed)
erlotinib = compound: C#Cc1cccc(Nc2ncnc3cc(OCCOC)c(OCCOC)cc23)c1 [erlotinib]
Outline: (§1)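 K562 cells at 2×10^6 cells/mL were given 10 μM compound for 30 min. Aliquots then went through 3 min of heating across 48°C-58°C, were pooled, and were extracted in PBS with 0.5% NP-40 at 4°C, and the supernatant after 21,000xg for 90 min was quantified by TMTpro 16plex LC-MS/MS with channel sums equalised. Thermal stability relative to control samples, from duplicates, is given as log2 fold change.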

[1] = compound: C/C(=N\NC(=O)C1=CC(=CC=C1)S(=O)(=O)N2CCOCC2)/C3=C(C=CC(=C3)Cl)O
Outline: as §1

[2] = compound: C1=CC(=C(C=C1Cl)C2=NC3=NC=CN=C3C(=N2)NC4=CC=NC=C4)F
Outline: as §1

[3] = compound: C1=CC(=CC=C1C2=NC3=C(N2)C=C(C=C3)C(=O)N)OC4=CC=C(C=C4)Cl
Outline: as §1

[4] = compound: C1=CC2=C(C=CC(=C2)/C=C\3/C(=O)NC(=NCC4=CC=CS4)S3)N=C1
Outline: as §1

[5] = compound: C1=CC2=NC=CN=C2C=C1/C=C/3\C(=O)NC(=O)S3
Outline: as §1

[6] = compound: C1=CC=C(C=C1)C2=NC(=C(N2)C3=CC=NC=C3)C4=CC(=C(C=C4)Cl)O
Outline: as §1

[7] = compound: C1=CC=C2C(=C1)C3=NNC4=CC=CC(=C43)C2=O
Outline: as §1

[8] = compound: C1CCN(C1)C(=O)NC2=CC=CC(=C2)NC3=NC=C(C(=N3)NCCC4=CN=CN4)Br
Outline: as §1

[9] = compound: C1CN(CCC1(CC2=CC=C(C=C2)Cl)N)C3=NC=NC4=C3C=CN4
Outline: as §1

UniProt Q86UK5, sequence (Q86UK5 whole entry, looked up): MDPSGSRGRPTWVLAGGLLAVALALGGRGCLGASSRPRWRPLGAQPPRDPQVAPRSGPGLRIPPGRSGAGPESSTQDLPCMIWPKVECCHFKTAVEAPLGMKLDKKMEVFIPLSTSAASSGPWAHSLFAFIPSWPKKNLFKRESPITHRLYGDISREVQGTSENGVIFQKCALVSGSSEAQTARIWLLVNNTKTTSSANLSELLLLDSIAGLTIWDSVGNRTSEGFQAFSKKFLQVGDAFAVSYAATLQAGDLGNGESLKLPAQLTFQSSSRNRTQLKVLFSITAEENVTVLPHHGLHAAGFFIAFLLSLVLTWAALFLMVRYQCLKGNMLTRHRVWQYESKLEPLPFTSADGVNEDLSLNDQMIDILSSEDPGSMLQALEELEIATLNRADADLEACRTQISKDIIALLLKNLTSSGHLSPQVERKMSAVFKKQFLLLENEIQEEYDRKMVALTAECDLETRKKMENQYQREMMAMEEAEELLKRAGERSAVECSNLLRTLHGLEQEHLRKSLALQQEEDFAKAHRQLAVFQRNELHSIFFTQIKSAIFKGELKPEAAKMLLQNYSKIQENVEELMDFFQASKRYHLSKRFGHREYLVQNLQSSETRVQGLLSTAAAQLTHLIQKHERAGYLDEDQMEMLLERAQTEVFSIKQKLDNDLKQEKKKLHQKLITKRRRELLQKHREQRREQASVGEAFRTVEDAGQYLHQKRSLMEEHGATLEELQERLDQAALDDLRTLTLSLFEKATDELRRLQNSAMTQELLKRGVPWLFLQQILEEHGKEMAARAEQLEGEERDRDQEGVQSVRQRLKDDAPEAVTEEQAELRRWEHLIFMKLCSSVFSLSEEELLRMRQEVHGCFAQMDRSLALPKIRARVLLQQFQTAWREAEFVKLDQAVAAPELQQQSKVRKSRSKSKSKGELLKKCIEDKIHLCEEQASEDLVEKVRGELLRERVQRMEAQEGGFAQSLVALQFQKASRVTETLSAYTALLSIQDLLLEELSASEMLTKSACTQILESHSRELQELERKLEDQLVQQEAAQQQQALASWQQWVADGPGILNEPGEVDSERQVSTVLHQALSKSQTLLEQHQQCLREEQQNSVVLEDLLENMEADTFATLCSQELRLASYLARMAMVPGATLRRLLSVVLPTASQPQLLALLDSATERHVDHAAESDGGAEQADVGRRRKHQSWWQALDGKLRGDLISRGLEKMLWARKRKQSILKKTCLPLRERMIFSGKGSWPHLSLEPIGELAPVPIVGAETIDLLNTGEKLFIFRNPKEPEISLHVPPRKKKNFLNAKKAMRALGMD
UniProt Q9H4H8, sequence (Q9H4H8 whole entry, looked up): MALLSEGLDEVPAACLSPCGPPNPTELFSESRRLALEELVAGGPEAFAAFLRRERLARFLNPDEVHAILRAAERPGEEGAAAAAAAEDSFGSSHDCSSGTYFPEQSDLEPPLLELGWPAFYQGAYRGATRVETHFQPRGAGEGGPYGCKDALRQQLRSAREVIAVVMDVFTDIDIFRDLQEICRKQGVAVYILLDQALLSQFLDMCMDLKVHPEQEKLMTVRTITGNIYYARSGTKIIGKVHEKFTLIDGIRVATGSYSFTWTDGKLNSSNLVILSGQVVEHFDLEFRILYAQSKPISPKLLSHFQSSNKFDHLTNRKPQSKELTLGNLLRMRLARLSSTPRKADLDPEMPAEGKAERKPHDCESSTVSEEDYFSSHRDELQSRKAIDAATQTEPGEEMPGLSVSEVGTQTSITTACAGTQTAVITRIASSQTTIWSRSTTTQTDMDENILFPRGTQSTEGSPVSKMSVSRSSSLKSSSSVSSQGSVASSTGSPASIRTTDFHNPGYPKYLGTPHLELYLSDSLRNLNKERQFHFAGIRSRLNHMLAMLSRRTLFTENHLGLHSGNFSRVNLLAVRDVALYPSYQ
UniProt P09668, sequence (P09668 whole entry, looked up): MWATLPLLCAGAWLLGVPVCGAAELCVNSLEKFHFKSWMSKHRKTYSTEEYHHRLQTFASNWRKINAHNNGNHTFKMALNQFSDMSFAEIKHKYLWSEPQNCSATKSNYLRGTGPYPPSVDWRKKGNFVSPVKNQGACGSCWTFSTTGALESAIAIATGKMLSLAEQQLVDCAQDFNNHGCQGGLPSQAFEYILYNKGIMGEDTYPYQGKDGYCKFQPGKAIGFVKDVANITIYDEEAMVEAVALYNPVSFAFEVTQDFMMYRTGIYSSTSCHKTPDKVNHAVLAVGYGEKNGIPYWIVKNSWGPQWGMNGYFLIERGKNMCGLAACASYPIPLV
UniProt P50402, sequence (P50402 whole entry, looked up): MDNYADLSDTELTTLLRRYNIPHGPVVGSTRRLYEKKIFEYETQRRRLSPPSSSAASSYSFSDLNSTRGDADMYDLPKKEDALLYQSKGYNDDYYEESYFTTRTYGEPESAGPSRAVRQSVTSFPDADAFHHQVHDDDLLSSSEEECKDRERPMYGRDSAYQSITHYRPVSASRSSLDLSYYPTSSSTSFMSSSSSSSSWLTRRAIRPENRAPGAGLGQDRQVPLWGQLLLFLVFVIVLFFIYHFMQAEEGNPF
UniProt Q14118, sequence (Q14118 whole entry, looked up): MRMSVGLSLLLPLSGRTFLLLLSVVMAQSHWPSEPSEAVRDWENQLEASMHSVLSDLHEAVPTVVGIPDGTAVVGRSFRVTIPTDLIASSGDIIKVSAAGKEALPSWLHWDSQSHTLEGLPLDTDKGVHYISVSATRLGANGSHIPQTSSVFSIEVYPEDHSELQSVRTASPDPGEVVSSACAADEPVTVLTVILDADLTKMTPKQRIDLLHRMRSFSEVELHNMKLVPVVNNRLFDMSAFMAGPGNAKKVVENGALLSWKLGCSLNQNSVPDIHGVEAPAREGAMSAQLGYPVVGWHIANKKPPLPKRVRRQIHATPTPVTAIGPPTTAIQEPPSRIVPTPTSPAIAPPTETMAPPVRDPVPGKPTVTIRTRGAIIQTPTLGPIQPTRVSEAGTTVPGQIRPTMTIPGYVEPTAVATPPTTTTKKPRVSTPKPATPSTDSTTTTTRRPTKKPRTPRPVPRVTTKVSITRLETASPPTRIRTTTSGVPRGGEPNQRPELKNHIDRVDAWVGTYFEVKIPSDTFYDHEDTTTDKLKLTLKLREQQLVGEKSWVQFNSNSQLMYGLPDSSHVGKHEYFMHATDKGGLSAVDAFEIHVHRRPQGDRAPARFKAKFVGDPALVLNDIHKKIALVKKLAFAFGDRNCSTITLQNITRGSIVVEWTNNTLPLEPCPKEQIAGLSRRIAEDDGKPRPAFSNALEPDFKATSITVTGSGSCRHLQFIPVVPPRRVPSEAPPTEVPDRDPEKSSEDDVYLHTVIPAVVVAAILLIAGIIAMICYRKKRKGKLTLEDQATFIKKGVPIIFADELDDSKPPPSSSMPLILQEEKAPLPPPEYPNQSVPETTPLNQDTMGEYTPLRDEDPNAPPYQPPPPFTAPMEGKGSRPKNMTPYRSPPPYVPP
UniProt Q01780, sequence (Q01780 whole entry, looked up): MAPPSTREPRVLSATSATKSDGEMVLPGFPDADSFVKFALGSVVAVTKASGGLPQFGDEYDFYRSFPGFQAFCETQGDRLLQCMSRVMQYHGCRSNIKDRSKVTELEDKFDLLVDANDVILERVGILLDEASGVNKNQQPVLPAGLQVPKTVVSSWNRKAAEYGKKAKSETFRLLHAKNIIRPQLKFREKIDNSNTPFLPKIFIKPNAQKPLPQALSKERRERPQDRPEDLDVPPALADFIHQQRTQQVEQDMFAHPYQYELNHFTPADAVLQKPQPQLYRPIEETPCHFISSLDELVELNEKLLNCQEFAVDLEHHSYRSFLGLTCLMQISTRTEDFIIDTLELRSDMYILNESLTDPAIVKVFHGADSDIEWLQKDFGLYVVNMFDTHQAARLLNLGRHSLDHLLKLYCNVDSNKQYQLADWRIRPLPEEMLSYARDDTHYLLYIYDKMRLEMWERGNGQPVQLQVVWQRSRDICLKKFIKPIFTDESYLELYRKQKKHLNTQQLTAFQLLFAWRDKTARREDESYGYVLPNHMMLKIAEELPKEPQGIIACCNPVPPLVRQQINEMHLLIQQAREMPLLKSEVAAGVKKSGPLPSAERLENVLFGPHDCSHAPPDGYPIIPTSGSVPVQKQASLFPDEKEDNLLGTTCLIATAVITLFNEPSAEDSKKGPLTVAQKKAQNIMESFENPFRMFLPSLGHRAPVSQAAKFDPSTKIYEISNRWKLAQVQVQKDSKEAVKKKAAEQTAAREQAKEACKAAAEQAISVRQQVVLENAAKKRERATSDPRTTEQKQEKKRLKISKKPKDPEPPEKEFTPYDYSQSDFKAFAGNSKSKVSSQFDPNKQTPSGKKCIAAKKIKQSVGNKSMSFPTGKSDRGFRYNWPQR
UniProt Q9UK59, sequence (Q9UK59 whole entry, looked up): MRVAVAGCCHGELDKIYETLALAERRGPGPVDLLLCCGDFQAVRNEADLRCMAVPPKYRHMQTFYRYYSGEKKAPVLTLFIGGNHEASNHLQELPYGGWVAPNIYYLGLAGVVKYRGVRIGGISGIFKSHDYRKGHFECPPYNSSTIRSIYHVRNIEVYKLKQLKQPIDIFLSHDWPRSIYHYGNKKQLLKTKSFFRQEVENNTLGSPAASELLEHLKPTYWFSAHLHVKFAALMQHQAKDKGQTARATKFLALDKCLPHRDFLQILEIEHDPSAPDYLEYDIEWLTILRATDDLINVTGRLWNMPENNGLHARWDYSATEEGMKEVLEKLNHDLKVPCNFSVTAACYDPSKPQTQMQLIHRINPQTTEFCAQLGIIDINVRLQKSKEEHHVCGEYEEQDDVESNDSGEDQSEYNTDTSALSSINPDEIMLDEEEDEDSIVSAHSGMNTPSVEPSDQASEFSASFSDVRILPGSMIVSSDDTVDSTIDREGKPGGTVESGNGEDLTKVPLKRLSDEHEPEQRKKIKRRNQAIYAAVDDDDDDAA
UniProt P24534, sequence (P24534 whole entry, looked up): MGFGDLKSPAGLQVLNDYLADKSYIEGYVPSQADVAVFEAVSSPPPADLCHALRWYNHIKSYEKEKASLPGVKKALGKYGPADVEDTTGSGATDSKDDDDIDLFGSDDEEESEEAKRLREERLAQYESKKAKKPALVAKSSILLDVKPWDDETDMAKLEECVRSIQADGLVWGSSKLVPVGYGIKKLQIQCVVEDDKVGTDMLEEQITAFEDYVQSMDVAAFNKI

Row | Target | log2 fold change (erlotinib) | log2 fold change [1] | log2 fold change [2] | log2 fold change [3] | log2 fold change [4] | log2 fold change [5] | log2 fold change [6] | log2 fold change [7] | log2 fold change [8] | log2 fold change [9]
1 | DAG1 (UniProt Q14118) | 0.055 (inactive) | 0.067 (inactive) | -0.043 (inactive) | 0 (inactive) | -0.038 (inactive) | -0.037 (inactive) | -0.154 (inactive) | -0.06 (inactive) | -0.009 (inactive) | 0.035 (inactive)
2 | FAM122A (UniProt Q96E09) | 0.095 (inactive) | 0.073 (inactive) | 0.053 (inactive) | -0.025 (inactive) | -0.068 (inactive) | 0.051 (inactive) | -0.019 (inactive) | 0.03 (inactive) | 0.031 (inactive) | -0.075 (inactive)
3 | DNTTIP2 (UniProt Q5QJE6) | -0.111 (inactive) | -0.186 (inactive) | -0.242 (inactive) | 0.038 (inactive) | 0.005 (inactive) | -0.043 (inactive) | -0.069 (inactive) | -0.269 (inactive) | -0.004 (inactive) | -0.111 (inactive)
4 | DHRS3 (UniProt O75911) | 0.116 (inactive) | 0.041 (inactive) | 0.11 (inactive) | 0.018 (inactive) | 0.155 (inactive) | -0.037 (inactive) | 0.024 (inactive) | 0.074 (inactive) | 0.005 (inactive) | 0.191 (inactive)
5 | EEF1A1 (UniProt P68104) | -0.083 (inactive) | 0.119 (inactive) | 0.051 (inactive) | 0.062 (inactive) | -0.062 (inactive) | -0.343 (inactive) | 0.195 (inactive) | 0.135 (inactive) | -0.055 (inactive) | 0.122 (inactive)
6 | CYP51A1 (UniProt Q16850) | -0.09 (inactive) | 0.019 (inactive) | -0.248 (inactive) | -0.002 (inactive) | 0.007 (inactive) | 0.018 (inactive) | -0.096 (inactive) | 0.089 (inactive) | 0.014 (inactive) | 0.137 (inactive)
7 | DBR1 (UniProt Q9UK59) | 0.031 (inactive) | 0.042 (inactive) | -0.052 (inactive) | 0.025 (inactive) | -0.033 (inactive) | 0.002 (inactive) | 0.069 (inactive) | 0.006 (inactive) | -0.026 (inactive) | 0.044 (inactive)
8 | FAM160B1 (UniProt Q5W0V3) | 0.034 (inactive) | 0.085 (inactive) | 0.012 (inactive) | -0.007 (inactive) | 0.019 (inactive) | 0.037 (inactive) | -0.005 (inactive) | 0 (inactive) | -0.035 (inactive) | -0.021 (inactive)
9 | DBNL isoform 3 (UniProt Q9UJU6) | 0.06 (inactive) | 0.024 (inactive) | 0.034 (inactive) | -0.063 (inactive) | -0.012 (inactive) | 0.146 (inactive) | -0.008 (inactive) | -0.004 (inactive) | -0.084 (inactive) | -0.066 (inactive)
10 | CTSH (UniProt P09668) | 0.015 (inactive) | -0.054 (inactive) | 0.052 (inactive) | 0 (inactive) | -0.062 (inactive) | 0.048 (inactive) | 0.022 (inactive) | -0.011 (inactive) | 0.047 (inactive) | 0.057 (inactive)
11 | EPHX2 (UniProt P34913) | -0.01 (inactive) | 0.213 (inactive) | -0.008 (inactive) | 0.2 (inactive) | 0.09 (inactive) | -0.004 (inactive) | 0.038 (inactive) | -0.032 (inactive) | 0.123 (inactive) | -0.001 (inactive)
12 | EGLN1 (UniProt Q9GZT9) | 0.035 (inactive) | -0.355 (active) | 0.075 (inactive) | -0.035 (inactive) | 0.043 (inactive) | -0.08 (inactive) | 0.021 (inactive) | -0.02 (inactive) | 0.01 (inactive) | -0.003 (inactive)
13 | DHX16 (UniProt O60231) | 0.01 (inactive) | 0.05 (inactive) | 0.224 (inactive) | 0.027 (inactive) | 0.007 (inactive) | -0.01 (inactive) | 0.014 (inactive) | 0.013 (inactive) | -0.044 (inactive) | 0.024 (inactive)
14 | DHCR24 (UniProt Q15392) | 0.393 (inactive) | 0.068 (inactive) | -0.151 (inactive) | 0.092 (inactive) | 0.081 (inactive) | -0.024 (inactive) | 0.03 (inactive) | -0.009 (inactive) | -0.066 (inactive) | -0.074 (inactive)
15 | DUS3L (UniProt Q96G46) | -0.073 (inactive) | 0.025 (inactive) | 0.118 (inactive) | 0.059 (inactive) | 0.016 (inactive) | 0.037 (inactive) | 0.042 (inactive) | -0.001 (inactive) | -0.043 (inactive) | 0.078 (inactive)
16 | FAM83D (UniProt Q9H4H8) | 0.035 (inactive) | 0.027 (inactive) | -0.124 (inactive) | -0.015 (inactive) | -0.016 (inactive) | 0.02 (inactive) | 0.086 (inactive) | 0.059 (inactive) | -0.071 (inactive) | -0.062 (inactive)
17 | DTNBP1 (UniProt Q96EV8) | 0.016 (inactive) | 0.028 (inactive) | 0.038 (inactive) | 0.03 (inactive) | 0.028 (inactive) | -0.038 (inactive) | -0.043 (inactive) | -0.043 (inactive) | -0.009 (inactive) | 0.002 (inactive)
18 | EXOSC10 (UniProt Q01780) | 1.07 (inactive) | -0.86 (active) | 0.136 (inactive) | 0.008 (inactive) | 0.078 (inactive) | -0.101 (inactive) | -0.444 (inactive) | -0.055 (inactive) | 0.052 (inactive) | 0.067 (inactive)
19 | DLD (UniProt P09622) | 0.001 (inactive) | -0.018 (inactive) | 0.044 (inactive) | -0.083 (inactive) | -0.007 (inactive) | -0.018 (inactive) | 0.032 (inactive) | -0.018 (inactive) | 0.031 (inactive) | 0.054 (inactive)
20 | EMD (UniProt P50402) | 0.025 (inactive) | 0.002 (inactive) | -0.078 (inactive) | 0.056 (inactive) | 0.008 (inactive) | 0.033 (inactive) | -0.011 (inactive) | -0.072 (inactive) | 0.031 (inactive) | 0.074 (inactive)
21 | EHD2 (UniProt Q9NZN4) | -0.044 (inactive) | 0.025 (inactive) | 0.013 (inactive) | -0.077 (inactive) | 0.007 (inactive) | -0.01 (inactive) | -0.003 (inactive) | 0.01 (inactive) | -0.008 (inactive) | 0.041 (inactive)
22 | EXTL2 (UniProt Q9UBQ6) | 0.051 (inactive) | 0.018 (inactive) | -0.129 (inactive) | 0.04 (inactive) | 0.016 (inactive) | 0.037 (inactive) | -0.031 (inactive) | 0.062 (inactive) | -0.092 (inactive) | -0.119 (inactive)
23 | DPH5 isoform 5 (UniProt Q9H2P9) | 0 (inactive) | 0.054 (inactive) | 0.093 (inactive) | 0.037 (inactive) | 0.022 (inactive) | 0.03 (inactive) | 0.041 (inactive) | 0.005 (inactive) | 0.004 (inactive) | 0.052 (inactive)
24 | CTNNB1 (UniProt P35222) | -0.035 (inactive) | 0.062 (inactive) | -0.033 (inactive) | 0.025 (inactive) | 0.092 (inactive) | 0.108 (inactive) | 0.036 (inactive) | -0.01 (inactive) | -0.002 (inactive) | -0.032 (inactive)
25 | EVC2 (UniProt Q86UK5) | -0.01 (inactive) | -0.044 (inactive) | -0.013 (inactive) | -0.035 (inactive) | -0.069 (inactive) | -0.019 (inactive) | -0.002 (inactive) | 0.061 (inactive) | -0.042 (inactive) | -0.117 (inactive)
26 | EEF1B2 (UniProt P24534) | -0.006 (inactive) | 0.033 (inactive) | -0.028 (inactive) | -0.058 (inactive) | 0.008 (inactive) | -0.036 (inactive) | 0.027 (inactive) | 0.02 (inactive) | 0.064 (inactive) | -0.058 (inactive)
27 | CUX1 isoform 2 (UniProt Q13948) | -0.025 (inactive) | 0.017 (inactive) | 0.012 (inactive) | 0.036 (inactive) | 0.014 (inactive) | -0.031 (inactive) | -0.043 (inactive) | 0.009 (inactive) | -0.009 (inactive) | -0.031 (inactive)

From the supplement of paper PMC10849652
